# Results filed as inconclusive are left out. Calls of active or inactive are those of the source. Rule for the calls, unless noted: active = hit-call score of the fitted dose curve at least 0.9, where 1 is the maximum; inconclusive = response in the unintended direction; inactive = score below 0.9.
# Columns and labels:
# [1] = TOX21_PR_LUC_Followup_Antagonist_viability: Viability Assessment in the Tox21 HEK293 Progesterone Receptor (PR) Antagonism Luciferase Follow-Up Assay (AID 2283940)
# Outline: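 HEK293-PR-A-luc cells, precultured 5 days in assay medium with 10% charcoal-stripped FBS, were seeded at 3,000 cells/well, treated with compounds in DMSO for 16 h at 37C, and viability was read as cellular ATP by CellTiter-Glo luminescence.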
# [2] = target: THRA (gene 7067) (UniProt P10827); experiment: TOX21_TRA_COA_Agonist_Followup_ratio: Tox21 Thyroid Hormone Receptor alpha Agonism through Coactivator Recruitment Follow-Up Assay, Ratio (AID 2283948; active = hit-call score of the fitted dose curve at least 0.9, where 1 is the maximum; inactive = score below 0.9)
# Sequence of THRA (gene 7067) (P10827 whole entry, looked up, the tested form may be a part): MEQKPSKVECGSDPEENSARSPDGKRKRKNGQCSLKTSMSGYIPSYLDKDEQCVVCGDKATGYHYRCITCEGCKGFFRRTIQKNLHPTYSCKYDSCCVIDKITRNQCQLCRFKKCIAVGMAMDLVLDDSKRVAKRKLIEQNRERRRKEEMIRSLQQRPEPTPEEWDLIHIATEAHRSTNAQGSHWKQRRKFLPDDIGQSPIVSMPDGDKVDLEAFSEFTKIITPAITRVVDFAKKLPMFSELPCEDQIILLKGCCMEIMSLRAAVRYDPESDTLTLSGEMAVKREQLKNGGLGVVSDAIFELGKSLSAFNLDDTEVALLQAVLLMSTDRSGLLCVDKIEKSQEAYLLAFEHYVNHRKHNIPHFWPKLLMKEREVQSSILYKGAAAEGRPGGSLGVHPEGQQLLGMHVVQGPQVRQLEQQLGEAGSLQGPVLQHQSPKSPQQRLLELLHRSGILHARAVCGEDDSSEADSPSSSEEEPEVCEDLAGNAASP
# Outline: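 Cell-free TR-FRET: GST-tagged TRα LBD (2.5 nM) with 0.10% BSA and compound, then fluorescein-SRC-2 peptide (200 nM) and Tb-anti-GST antibody (2 nM). Readout 520:495 nm ratio (ex 340 nm), normalized to DMSO (0%) and T3 (100%).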
# [3] = target: THRB (gene 7068) (UniProt P10828); experiment: TOX21_TRB_COA_Agonist_Followup_ratio: Tox21 Thyroid Hormone Receptor beta Agonism through Coactivator Recruitment Follow-Up Assay, Ratio (AID 2283963; active = hit-call score of the fitted dose curve at least 0.9, where 1 is the maximum; inactive = score below 0.9)
# Sequence of THRB (gene 7068) (P10828 whole entry, looked up, the tested form may be a part): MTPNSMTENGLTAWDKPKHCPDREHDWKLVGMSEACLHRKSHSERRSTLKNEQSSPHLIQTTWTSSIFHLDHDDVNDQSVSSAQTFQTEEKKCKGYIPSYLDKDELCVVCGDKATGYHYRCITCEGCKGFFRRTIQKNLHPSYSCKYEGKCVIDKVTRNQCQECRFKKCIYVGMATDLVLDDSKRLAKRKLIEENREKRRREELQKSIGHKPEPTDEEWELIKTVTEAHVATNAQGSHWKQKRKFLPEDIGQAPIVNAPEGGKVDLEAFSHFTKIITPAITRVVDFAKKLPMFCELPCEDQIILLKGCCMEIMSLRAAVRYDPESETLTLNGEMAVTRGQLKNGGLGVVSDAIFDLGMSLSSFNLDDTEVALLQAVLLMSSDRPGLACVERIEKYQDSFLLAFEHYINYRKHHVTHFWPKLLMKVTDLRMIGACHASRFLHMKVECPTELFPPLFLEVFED
# Outline: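 Cell-free TR-FRET coactivator recruitment: GST-tagged TRβ LBD (5.0 nM) with 0.10% BSA incubated with compound, then fluorescein-SRC-2 peptide (200 nM) and Tb-anti-GST antibody (2 nM) added. 520:495 nm ratio normalized to DMSO (0%) and T3 (100%).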
# [4] = target: Thyroid hormone receptor alpha (Rattus norvegicus) + Thyroid hormone receptor beta (Rattus norvegicus) (UniProt P18113+P63059); experiment: TOX21_TR_LUC_GH3_Antagonist_Followup: Tox21 GH3 Thyroid Hormone Receptor Antagonism Luciferase Follow-Up Assay (AID 2283942)
# Procedure: TOX21_TR_LUC_GH3_Agonist_Followup is a secondary assay for the TOX21_TR_LUC_GH3_Agonist assay. TOX21_TR_LUC_GH3_Agonist_Followup is a cell-based, single-readout assay that uses GH3, a rat pituitary gland cell line, with measurements taken at 28 hours after chemical dosing in a 1536-well plate.TOX21_TR_LUC_GH3_Antagonist_Followup is one of one assay component(s) measured or calculated from the TOX21_TR_LUC_GH3_Antagonist_Followup assay. It is designed to make measurements of luciferase induction, a form of inducible reporter, as detected with bioluminescence signals by CellTiter-Glo Luciferase-coupled ATP quantitation technology.Data from the assay component TOX21_TR_LUC_GH3_Antagonist_Followup was analyzed into 1 assay endpoint. This assay endpoint, TOX21_TR_LUC_GH3_Antagonist_Followup, was analyzed in the positive analysis fitting direction relative to DMSO as the negative control and baseline of activity. Using a type of inducible reporter, gain-of-signal activity can be used to understand changes in the reporter gene as they relate to the gene THRA and THRB in the GH3 cell line using a luciferase reporter. Furthermore, this assay endpoint can be referred to as a primary readout, because the performed assay has only produced 1 assay endpoint. This assay endpoint is designated followup because it was a confirmatory screen following the primary qHTS assay. […]
# [5] = target: THRA (gene 7067) (UniProt P10827); experiment: TOX21_TRA_COA_Antagonist_Followup_ratio: Tox21 Thyroid Hormone Receptor alpha Antagonism through Coactivator Recruitment Follow-Up Assay, Ratio (AID 2283953)
# Outline: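 This follow-up to the GH3 luciferase screen checks specificity in a cell-free format. It measures SRC-2 coactivator peptide binding to TRα LBD by TR-FRET and scores loss of ratio signal relative to DMSO.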
# [6] = target: THRB (gene 7068) (UniProt P10828); experiment: TOX21_TRB_BLA_Antagonist_Followup_ratio: Tox21 Thyroid Hormone Receptor beta Antagonism Beta-lactamase (BLA) Follow-Up Assay, Ratio (AID 2283958)
# Outline: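 GAL4-DBD/human TRβ-LBD fusion in GeneBLAzer UAS-bla HEK293T cells, 3,000 cells/well in phenol red-free DMEM with 2% charcoal-stripped FBS; compounds at 11 concentrations in triplicate, 18 h at 37C. CCF4-AM substrate 2 h, 460:530 nm ratio relative to DMSO.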
# [7] = TOX21_TRB_BLA_Antagonist_Followup_viability: Viability Assessment in the Tox21 Thyroid Hormone Receptor beta Antagonism Beta-lactamase (BLA) Follow-Up Assay (AID 2283961)
# Outline: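 HEK293T cells with GAL4-human TRβ LBD and UAS-bla reporter, 3,000 cells/well in 2% charcoal-stripped FBS medium; 11-point concentrations in triplicate, 18 h at 37C. Viability from ATP by CellTiter-Glo luminescence, 30 min RT, same plates.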
# [8] = target: THRB (gene 7068) (UniProt P10828); experiment: TOX21_TRB_COA_Antagonist_Followup_ratio: Tox21 Thyroid Hormone Receptor beta Antagonism through Coactivator Recruitment Follow-Up Assay, Ratio (AID 2283967)
# Outline: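 Cell-free TR-FRET: GST-TRb LBD (5.0 nM) with fluorescein-SRC-2 peptide (200 nM) and Tb anti-GST antibody (2 nM), 0.10% BSA. 520:495 nm emission ratio normalized to DMSO (0%) and T3 (100%).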
# [9] = TOX21_PR_LUC_Followup_Agonist_viability: Viability Assessment in the Tox21 HEK293 Progesterone Receptor (PR) Agonism Luciferase Follow-Up Assay (AID 2283941);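 note: loss of signal means cytotoxicity so actives lower viability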
# Excerpt: TOX21_PR_LUC_Followup is a secondary assay for specificity for the TOX21_PR_BLA_Agonist assay. To differentiate true PR agonists from cytotoxic substances, this follow up assay is multiplexed with a cell viability assay.TOX21_PR_LUC_Followup_Agonist_viability is an assay readout measuring cellular ATP content and detected with CellTiter-Glo Luciferase-coupled ATP quantitation.TOX21_PR_LUC_Followup_Agonist_viability used a type of viability reporter where loss-of-signal activity can be used to understand changes in the cell viability. Furthermore, this assay endpoint can be referred to as a secondary readout, because this assay has produced multiple assay endpoints where this one serves a viability function. To generalize the intended target to other relatable targets, this assay endpoint is annotated to the cell cycle intended target family, where the subfamily is cytotoxicity.
# Quality Control Precautions: Maintain cells below 85-90% confluence in culture medium. For assay purpose, the cells should be cultured in assay medium with 10% charcoal stripped FBS for 5 days with alternate day medium changed to fresh medium. Especially while in assay culture, the cells should not reach more than 85% confluence as they would become harder to detach if they reach over confluence.Assay Protocol: HEK293-PR-A-luc cells were dispensed at 3,000 cells/5 uL/well of culture medium into white wall/solid-bottom 1536-well plates using a Multidrop Combi (ThermoFisher Scientific, Waltham, MA) dispenser. After the assay plates were incubated at 37C and […] for 5 h, 23 nL of compounds dissolved in DMSO, positive controls or DMSO only was transferred to the assay plate by a Pintool station (Kalypsys, San Diego, CA). The plates were incubated at 37C and […] for 16 h. Then 4 uL of ONE-Glo reagent (Promega, Madison, WI) was added to each plate using a BioRAPTR Flying Reagent Dispenser (FRD) workstation (Beckman Coulter, Indianapolis, IN, USA) and luminescence was quantified on a ViewLux (PerkinElmer, Shelton, CT) plate reader after 30 min incubation at room temperature.
# [10] = target: THRB (gene 7068) (UniProt P10828); experiment: TOX21_TRB_BLA_Agonist_Followup_ratio: Tox21 Thyroid Hormone Receptor beta Agonism Beta-lactamase (BLA) Follow-Up Assay, Ratio (AID 2283954)
# Outline: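 Human TRβ LBD–GAL4 DBD fusion in GeneBLAzer UAS-bla HEK293T cells; 11 concentrations in triplicate, 18 h at 37°C/5% CO2, T3 as agonist control. CCF4-AM substrate 2 h at room temperature; 460:530 nm ratio fitted for gain of signal versus DMSO.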
smiles,measurement,setting,value
C=C1CC[C@H](O)C/C1=C/C=C1\CCC[C@]2(C)[C@@H]([C@H](C)/C=C/[C@H](C)C(C)C)CC[C@@H]12,outcome,[1],inactive
CC(=O)Nc1ccc(C(=O)CCl)cc1,outcome,[2],inactive
same,outcome,[3],inactive
Oc1c(Cl)cc(Cl)c(Cl)c1Cc1c(O)c(Cl)cc(Cl)c1Cl,AC50,[4],12.7 µM (active)
same,outcome,[5],inactive
same,AC50,[6],20 µM (active)
same,AC50,[7],8.64 µM (active)
same,outcome,[8],inactive
O=c1c(O)c(-c2ccc(O)cc2)oc2cc(O)cc(O)c12,outcome,[1],inactive
same,outcome,[9],inactive
O=Cc1ccccc1S(=O)(=O)O,outcome,[2],inactive
same,outcome,[3],inactive
C[C@H](CCC(=O)NCC(=O)O)[C@H]1CC[C@H]2[C@@H]3[C@H](O)C[C@@H]4C[C@H](O)CC[C@]4(C)[C@H]3C[C@H](O)[C@]12C,outcome,[2],inactive
same,outcome,[10],inactive
same,outcome,[3],inactive
OCCCCC(O)CO (stereo not drawn),outcome,[2],inactive
same,outcome,[10],inactive
same,outcome,[3],inactive
CCOC(=O)C(C#N)=C(c1ccccc1)c1ccccc1,outcome,[1],inactive
same,outcome,[9],inactive
Cc1cc(C)nc(NS(=O)(=O)c2ccc(N)cc2)n1,outcome,[2],inactive
same,outcome,[3],inactive
O=C(Nc1ccc2c(c1)Cc1ccccc1-2)C(F)(F)F,outcome,[1],inactive
same,outcome,[9],inactive
CCCOC(=O)c1c(Cl)c(Cl)c(Cl)c(Cl)c1C(=O)OCCC,outcome,[1],inactive
same,outcome,[9],inactive
N#Cc1ccc(CC(=O)c2cccc(C(F)(F)F)c2)cc1,outcome,[1],inactive
same,outcome,[9],inactive

# Source: PubChem BioAssay (EPA / NIEHS)
